High-throughput results deposited in PubChem BioAssay by National Center for Advancing Translational Sciences (NCATS).
Pf growth 96h: Primary qHTS for delayed death inhibitors of the malarial parasite plastid, 96 hour incubation; P. falciparum luciferase reporter growth, 96 h; Potency, µM (top dose mostly 28.7 µM), inactives show at the top dose activity change, negative = inhibition, most hits filed as inhibitors; 6.9% of 320,000 active; active = well fitted inhibition curve with a large enough effect; inconclusive = small, poorly fitted or top-dose-only effect, or another doubt; inactive = no such curve, though single readings can be large or run the other way; also: potency is read from the fitted curve at half-maximal effect; % is scaled to controls: 0 for no effect and ±100 for the full control effect
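Two parasite generations (96 h, 37 C, 5% CO2) of compound exposure in infected erythrocytes (0.05% parasitemia, 2% hematocrit). Luciferase-reporter P. falciparum; decreased luminescence indicates inhibited growth, aimed at apicoplast-acting delayed death.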
Pf growth 48h: Primary qHTS for delayed death inhibitors of the malarial parasite plastid, 48 hour incubation | P. falciparum luciferase growth in erythrocytes, 48 h | Potency, µM (titrated, usually from 28.7 µM), for the others: at the highest dose activity change, negative = inhibition, actives largely listed as inhibitors | 5.9% of 310,000 active | AID 504832, 2011; active = well fitted inhibition curve with a large enough effect; inconclusive = small, poorly fitted or top-dose-only effect, or another doubt; inactive = no such curve, though single readings can be large or run the other way; also: potency is read from the fitted curve at half-maximal effect; % is scaled to controls: 0 for no effect and ±100 for the full control effect
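Erythrocytes infected with P. falciparum carrying an integrated firefly luciferase reporter (2% hematocrit, 0.1% parasitemia final) were exposed to compounds in RPMI 1640 with 0.5% Albumax at 37 C, 5% CO2. Growth inhibition was scored as reduced luminescence.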
NS1 inh: qHTS Assay for Inhibitors of Influenza NS1 Protein Function | Potency, µM (doses to about 46.1 µM), for the others: at the top dose activity, positive = more growth | 0.4% of 270,000 active | AID 2326, 2010; also: potency is read from the fitted curve at half-maximal effect; actives are rising curves; nearly all actives have a fitted effect of over 50% in size
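Read-out: OD600 growth recovery of NS1-expressing budding yeast. Cells grown overnight at 30C in -URA glucose medium, washed, resuspended and diluted 1:100 in 2% galactose assay medium, pH 6.0. Same strain lacking NS1 served as positive control.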
Shiga toxin inh: A qHTS for Small Molecule Inhibitors of Shiga Toxin; Vero cells, Shiga toxin protein synthesis inhibition reporter; inhibition, % at 38.7 µM; 9.2% of 290,000 active; AID 2315, 2010; in the data active = inhibition mostly above about 28%, no sharp cut-off; inactive = mostly below about 43%; also: 0% is about no effect
Cycloheximide cs: Cycloheximide Counterscreen for Small Molecule Inhibitors of Shiga Toxin; cell reporter, cycloheximide protein synthesis inhibition counterscreen; 12% of 300,000 active; max response, %; in the data active = max response mostly above about 13%, no sharp cut-off; inactive = mostly below about 14%; also: read at 38.3 µM for the half of the compounds with a filed dose; 0% is about no effect
SARS PLP yeast: qHTS of Yeast-based Assay for SARS-CoV PLP. S. cerevisiae expressing SARS-CoV PLpro, growth rescue. Potency, µM (doses to about 32.9 µM), without a hit: top-dose activity, positive = growth rescue, hits mostly activators. 0.19% of 330,000 active. AID 485353, 2010; also: potency is read from the fitted curve at half-maximal effect; 0% is about no effect; nearly all actives have a fitted effect of over 55% in size
* marks the source's active call; other numbers are inactive results; ! = repeats disagree. An excerpt weighted towards active compounds, which were near 21% of everything screened. Unless noted, calls follow the shape of the full dose curve.

Screening CC(C)c1ccc(NC(=O)NCc2ccc(F)cc2)cc1 returned Pf growth 96h 33%, Pf growth 48h inconclusive, NS1 inh -3%, Shiga toxin inh 38, Cycloheximide cs 10 and SARS PLP yeast 0%.
Screening O=C(O)CCC(=O)N1CCN(c2nc3ccccc3s2)CC1 returned Pf growth 48h 18%, NS1 inh -9%, Shiga toxin inh -36, Cycloheximide cs -1 and SARS PLP yeast 2%.
Screening CC1(C)CC(=O)C2=C(C1)N1C(=C(C#N)C2c2ccccc2Cl)N=C(N)c2ccccc21 (stereo not given) returned Pf growth 96h 60%, Pf growth 48h 13µM*, NS1 inh -23%, Shiga toxin inh -17, Cycloheximide cs -3 and SARS PLP yeast 17%.
For COc1cccc(CNC(=O)c2cc(=O)[nH]c3ccc(S(=O)(=O)N4CCOCC4)cc23)c1 the results were Pf growth 96h 11%, Pf growth 48h -11% and SARS PLP yeast -2%.
`S=C(Nc1ccc2[nH]ccc2c1)NC1CCCCC1` gave Pf growth 96h 98%, Pf growth 48h 109%, NS1 inh -1%, Shiga toxin inh 65*, Cycloheximide cs 37* and SARS PLP yeast -2%.
Screening Cc1[nH]c2ccccc2c1C(=O)CSc1nc2ncc(Cl)cc2[nH]1 returned Pf growth 96h -28%, Pf growth 48h 9%, Shiga toxin inh -2, Cycloheximide cs -2 and SARS PLP yeast -2%.
Screening COc1ccccc1N(C)S(=O)(=O)c1ccc(C(=O)OCC(=O)N2CCCCCC2)cc1 returned Pf growth 96h inconclusive, Pf growth 48h 29%, Shiga toxin inh -19, Cycloheximide cs 6 and SARS PLP yeast -1%.
Screening N#C/C(=C\c1ccc(OCCN2CCOCC2)cc1)C(=O)Nc1ccccc1 returned Pf growth 96h inconclusive, Pf growth 48h 7%, NS1 inh -8%, Shiga toxin inh 17, Cycloheximide cs 20* and SARS PLP yeast 19%.
`Cc1cc(C(=O)N[C@H](c2ccccc2)[C@@]2(C)C[C@@H]2[C@@H](C)C(=O)Nc2ccc3ccccc3c2)n(C)n1` gave Pf growth 96h 3.7µM*, Pf growth 48h 2.6µM*, NS1 inh 7%, Shiga toxin inh -16, Cycloheximide cs -3 and SARS PLP yeast -5%.
COc1ccc(C2=CCC3CCCCN3C2)cc1OC (stereo not given) was read as SARS PLP yeast 4%.
C[C@@H](C(=O)NCCc1c[nH]c2ccccc12)[C@H]1C[C@]1(C)[C@H](NC(=O)OCc1ccccc1)c1ccccc1 was read as Pf growth 96h 9.3µM*, Pf growth 48h 13µM*, NS1 inh 28%, Shiga toxin inh -13, Cycloheximide cs -2 and SARS PLP yeast 1%.
Screening Cc1ccc(-n2c(O)c(C=Nc3ccc(S(=O)(=O)N(C)C)cc3)c(=O)[nH]c2=O)cc1 returned Pf growth 96h 2.1µM*, NS1 inh 7%, Shiga toxin inh -4, Cycloheximide cs -3 and SARS PLP yeast -9%.
For COc1ccccc1Nc1nnc(SCc2cc(=O)n3ccsc3n2)s1 the results were Pf growth 96h 4.7µM*, Pf growth 48h inconclusive, Shiga toxin inh 3, Cycloheximide cs 28 and SARS PLP yeast 0%.
`COc1ccc(NC(=O)c2csc(Cc3ccccc3)n2)cc1` gave Pf growth 48h 19%, NS1 inh -9%, Shiga toxin inh 74, Cycloheximide cs 43* and SARS PLP yeast -30%.
For CCOC(=O)C1CCN(C(=O)COc2ccc3c(c2)OCO3)CC1 the results were Pf growth 96h 100%, Pf growth 48h -3%, NS1 inh -3%, Shiga toxin inh -5, Cycloheximide cs -3 and SARS PLP yeast 1%.
C=CCNC(=S)N1CCN(c2ccc([N+](=O)[O-])cc2)CC1 was read as Pf growth 96h inconclusive, Pf growth 48h 1.7µM*, NS1 inh -2%, Shiga toxin inh -14, Cycloheximide cs 1 and SARS PLP yeast -5%.
Screening Nc1ncnc2c1ncn2[C@@H]1O[C@H](CNC(=O)[C@@H](N)Cc2ccc(C(F)(F)F)cc2)[C@@H](O)[C@H]1O returned SARS PLP yeast -19%.
Cc1c(OCC(=O)NCc2ccncc2)ccc2c3c(c(=O)oc12)CCC3 was read as Pf growth 96h 13µM*, Pf growth 48h inconclusive, NS1 inh -14%, Shiga toxin inh 5, Cycloheximide cs -5 and SARS PLP yeast inconclusive.
`CCOC(=O)C(NC(=O)c1cccc(Cl)c1)(OCc1ccccc1)C(F)(F)F` (stereo not given) gave Pf growth 96h inconclusive, Pf growth 48h inconclusive, NS1 inh -19%, Shiga toxin inh active, Cycloheximide cs 20* and SARS PLP yeast -1%.
`O=C(CN1C(=O)C2CCCCC2C1=O)OCC(=O)c1ccc(Cl)s1` (stereo not given) gave Pf growth 96h -1%, Pf growth 48h -8%, Shiga toxin inh 21, Cycloheximide cs 17 and SARS PLP yeast 1%.
For c1ccc(-c2nc3c([nH]2)CCc2nonc2-3)cc1 the results were Pf growth 96h -9%, Pf growth 48h 50%, Shiga toxin inh 78*, Cycloheximide cs 31* and SARS PLP yeast 2%.
COc1cc(OC)cc(-c2nnc(SCc3c(F)cccc3Cl)o2)c1 was read as Pf growth 96h inconclusive, Pf growth 48h inconclusive, NS1 inh -30%, Shiga toxin inh 81*, Cycloheximide cs 44* and SARS PLP yeast inconclusive.
For O=C(CSc1nnc(NC2CCCCC2)s1)Nc1ccc(N2CCOCC2)cc1 the results were Pf growth 96h 1%, Pf growth 48h 17%, NS1 inh 21%, Shiga toxin inh 41*, Cycloheximide cs 21* and SARS PLP yeast -1%.
Screening CCOP(=O)(OCC)c1nc(/C=C/c2ccccc2)oc1NCc1ccccc1 returned Pf growth 96h 44%, Pf growth 48h 12µM*, NS1 inh 9%, Shiga toxin inh 11, Cycloheximide cs 12 and SARS PLP yeast 10%.
Cc1oncc1C(=O)Nc1cccc2ccccc12 was read as Pf growth 96h inconclusive, Pf growth 48h -16%, NS1 inh -33%, Shiga toxin inh -7, Cycloheximide cs -3 and SARS PLP yeast 2%.
`COc1ccc(NC(=O)Nc2cc(C)ccn2)cc1` gave NS1 inh -21%.
`CCN(CC)S(=O)(=O)c1cccc(-n2c(O)c(C=Nc3ccccc3C(=O)O)c3ccccc3c2=O)c1` gave Pf growth 96h 7.4µM*, Pf growth 48h 13µM*, NS1 inh 4%, Shiga toxin inh 1, Cycloheximide cs 0 and SARS PLP yeast -1%.
Screening Cc1ccc2c(CN3CCN(Cc4ccc5c(c4)OCO5)CC3)cc(=O)oc2c1C returned Pf growth 96h -12%, Pf growth 48h -5%, NS1 inh -8%, Shiga toxin inh -7, Cycloheximide cs 3 and SARS PLP yeast 1%.
